Compounds with a hit are over-represented: about 5.7% of the library has one in this group of screens.
ClpP mod: qHTS Assay for Activators of ClpP | ATP-dependent Clp protease proteolytic subunit (Bacillus subtilis (strain 168)), P80244 | purified B. subtilis ClpP, FRET peptide cleavage, 20 min | Potency, µM (doses to about 57.5 µM), for inactives: at the top dose activity change, negative = active | 1.9% of 340,000 active | AID 651965, 2013; active = well fitted falling curve with a large enough effect; inconclusive = small, poorly fitted or top-dose-only effect; inactive = no such curve, though single readings can be large or run the other way; note: potency is the fitted concentration of half-maximal effect; the source files actives as falling curves though it sought activators and does not explain the sign; nearly all actives have a fitted effect of over 65% in size
Target sequence (P80244 whole entry, looked up): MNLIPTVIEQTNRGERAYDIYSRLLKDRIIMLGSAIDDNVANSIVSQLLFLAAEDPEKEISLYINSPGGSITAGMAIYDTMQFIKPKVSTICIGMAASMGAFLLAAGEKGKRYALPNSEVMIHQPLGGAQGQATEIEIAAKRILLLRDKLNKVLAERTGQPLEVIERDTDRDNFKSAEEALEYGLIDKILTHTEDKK
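FRET quenching reversal measured ClpP activation: 10 microg/mL B. subtilis ClpP at pH 8 with the FRET-FV decapeptide, read at 430 nm after 320 nm excitation. The 20-min minus 0-min signal was scaled between DMSO/no-enzyme wells and ADEP (5.8 microM final).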
GLP-1R inv ag: inverse agonists of human GLP-1 receptor; P43220; HEK293 GLP-1R CRE-luciferase, luminescence, 24 h; GLP-1R form is constitutively active; Potency, µM (titrated, usually from 38.3 µM), for the others: top-dose activity change, negative = inhibition, actives largely listed as inhibitors; 1.6% of 410,000 active; note: potency is the fitted concentration of half-maximal effect; % is set by controls: 0 for no effect and ±100 for the full control effect; nearly all actives have a fitted effect of over 55% in size
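Readout was luciferase luminescence, measured 12 min after detection reagent at room temperature. Beforehand, GLP-1R reporter HEK293 cells had sat 12 h, then received compounds for 24 hr at 37 deg C.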
D3 ag: agonists of human D3 dopamine receptor | P35462 | D3R DiscoveRx beta-arrestin cells, luminescence, 90 min | max activation, % | 0.58% of 410,000 active; in the data active = max activation above about 30%; note: 0% is about no effect
Target sequence (P35462 whole entry, looked up): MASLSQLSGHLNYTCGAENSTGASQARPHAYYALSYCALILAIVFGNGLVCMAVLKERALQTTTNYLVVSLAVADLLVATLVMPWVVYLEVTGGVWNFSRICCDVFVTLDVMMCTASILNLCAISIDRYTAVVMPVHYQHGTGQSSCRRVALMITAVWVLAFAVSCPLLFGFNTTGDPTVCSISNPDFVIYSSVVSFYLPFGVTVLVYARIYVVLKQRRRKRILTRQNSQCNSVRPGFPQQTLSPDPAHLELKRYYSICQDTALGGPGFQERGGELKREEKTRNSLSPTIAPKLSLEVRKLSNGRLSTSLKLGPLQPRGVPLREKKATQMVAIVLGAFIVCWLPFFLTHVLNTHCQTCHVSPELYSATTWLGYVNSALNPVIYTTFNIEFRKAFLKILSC
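Cells at 1500/well, incubated overnight, then treated with pinned compounds (dopamine as control) for 90 min at 37 degrees C. DiscoveRx reagent added for 30 - 60 minutes at room temperature; luminescence read.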
DRD3 antagonist: D3 dopamine receptor (human) antagonism. 2.5% of 360,000 active. D3R cells, DiscoveRx beta-arrestin luminescence, antagonist mode; hits give low values. max response, negative = inhibition, %. P35462; in the data active = max response below about -50%; inconclusive = no clear call, values can overlap the other calls; note: % is set by controls: 0 for no effect and ±100 for the full control effect
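Cells plated overnight at 1500 cells/well, then exposed to library compounds with dopamine controls for 90 minutes at 37 degrees C. DiscoveRx reagent added for 30–60 minutes at room temperature; luminescence read, quantitative HTS format.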
GLP1R ag: agonists of human GLP-1 receptor | P43220 | HEK293 GLP-1R CRE-luciferase, luminescence, 4-6 h; cells express a hypersensitive GLP-1R form | Potency, µM (top dose mostly 45.6 µM), without a hit: at the top dose activation, usual class: activators | 0.007% of 380,000 active | AID 624172; note: potency is the fitted concentration of half-maximal effect; % of control where 0% means no effect
GLP1R cytotox: cytotoxicity in counter-screen for GLP-1R inverse agonists; 0.13% of 410,000 active; HEK293 cAMP-luciferase reporter cells, luminescence, 24 h; Potency, µM (doses to about 38.3 µM), for inactives: at the top dose activity change, negative = inhibition, usual class: inhibitors; AID 624418;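 note: loss of luciferase light is scored as toxicity; potency is the fitted concentration of half-maximal effect; % is set by controls: 0 for no effect and ±100 for the full control effect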
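Here, cytotoxicity is scored as loss of luminescence. The MLSMR collection was tested on cells seeded in medium containing 10% Nu serum, with a 24 hr compound exposure preceded by 12 hours of culture.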
Starred values were filed as active, the others as inactive; [ ] = another dose, or the depositor's remark. Unless noted, calls come from the whole dose curve; as a rule, active = well fitted curve in the direction sought with a large enough effect; inconclusive = small, poorly fitted or top-dose-only effect, or another doubt; inactive = no such curve, though single readings can be large; an effect the other way counts as inactive or inconclusive.

Cc1ccc(C(=O)CN2CCOCC2)cc1 was read as ClpP mod -1%.
`O=[N+]([O-])OC1CO[C@H]2C(O[N+](=O)[O-])COC12` (stereo partly specified) gave GLP1R ag 5%.
`COP(=S)(OC)Oc1ccc(S(N)(=O)=O)cc1` gave D3 ag 4 and GLP1R ag 15%.
For CCCCn1c(NS(=O)(=O)c2ccccc2)c(C(=O)OCC)c2nc3ccccc3nc21 the results were ClpP mod 28µM*, GLP-1R inv ag -11%, D3 ag 4, DRD3 antagonist 21, GLP1R ag -2% and GLP1R cytotox 444%.
CN1CCN(c2cc(N3CCCC3)c([N+](=O)[O-])cc2F)CC1 was read as ClpP mod 1%, GLP-1R inv ag inconclusive, D3 ag 2, DRD3 antagonist -78*, GLP1R ag -7% and GLP1R cytotox -35%.
`CCCCCN1C(C(=O)c2ccccc2)=C(NC(=O)c2ccc(OC)c(OC)c2)c2ccccc2S1(=O)=O` gave ClpP mod 1%, GLP-1R inv ag 10µM*, D3 ag 7 and GLP1R cytotox 84%.
`CCOCCOC(C)=O` gave D3 ag 13 and GLP1R ag -7%[96 µM].
CCCC(C)C1(CC)C(=O)N=C(S)NC1=O (stereo unspecified) was read as D3 ag 0.
Screening O=C(/C=C/c1ccc(Br)cc1)c1ccc(NC2=NCCCS2)cc1 returned ClpP mod -3%, GLP-1R inv ag 5µM*, D3 ag -27, DRD3 antagonist -55*, GLP1R ag -4% and GLP1R cytotox inconclusive.
For Cc1cccc(-n2c(/C=C/c3ccccc3O)nc3ccccc3c2=O)c1 the results were ClpP mod -13%, GLP-1R inv ag inconclusive, D3 ag 3 and GLP1R cytotox 8%.
For CC1=NN(c2ccccc2)C(=O)/C1=C/c1c(O)[nH]c(=S)[nH]c1=O the results were ClpP mod 25µM*, GLP-1R inv ag -6%, D3 ag 14, DRD3 antagonist 27, GLP1R ag -9% and GLP1R cytotox 15%.
For O=Cc1cn(Cc2ccc([N+](=O)[O-])cc2)c2ccccc12 the results were ClpP mod 1%, GLP-1R inv ag 2.2µM*, D3 ag 5, DRD3 antagonist 10, GLP1R ag -1% and GLP1R cytotox -17%.
For NC1(c2ccccc2)CCCCC1 the results were D3 ag 1 and GLP1R ag 8%[96 µM].
`CN1CCc2cccc3c2[C@@H]1Cc1ccc(O)c(O)c1-3` gave ClpP mod inconclusive, GLP-1R inv ag 56%, D3 ag 44*, DRD3 antagonist -18, GLP1R ag -1% and GLP1R cytotox -5%.
Cc1c(N=Cc2c(O)n(Cc3ccco3)c(=O)[nH]c2=O)c(=O)n(-c2ccccc2)n1C was read as ClpP mod 11µM*, GLP-1R inv ag 7%, D3 ag 0, DRD3 antagonist 4, GLP1R ag -2% and GLP1R cytotox 1%.
COc1cccc(-c2nnc3n(Cc4ccccc4Cl)c(=O)c4ccccc4n23)c1O was read as ClpP mod -5%, GLP-1R inv ag inconclusive, D3 ag 0 and GLP1R cytotox -19%.
`CC1=NN(c2ccccc2)C(=O)/C1=C/c1c(O)[nH]c(=O)[nH]c1=O` gave GLP-1R inv ag -1%, D3 ag 5, DRD3 antagonist 12, GLP1R ag -7% and GLP1R cytotox -4%.
Screening O=C(c1ccc2c3c(cccc13)CC2)C1CCCN(CC2CC2)C1 (stereo unspecified) returned GLP-1R inv ag inconclusive, D3 ag -27, DRD3 antagonist -81*, GLP1R ag 5% and GLP1R cytotox inconclusive.
CC(N)C(=O)c1ccccc1 (stereo unspecified) was read as GLP1R ag 11%[110 µM].
For COC(=O)[C@@H](N)CCCN/C(N)=N/[N+](=O)[O-] the results were D3 ag -9.
CCCNc1oc(-c2cccc3ccccc23)nc1C#N was read as ClpP mod 28µM*, GLP-1R inv ag 26%, D3 ag -25, DRD3 antagonist -13, GLP1R ag 2% and GLP1R cytotox 251%.
Screening CC1(C)Cc2c(sc3c2C(=O)NC(c2cccnc2)N3)CO1 (stereo unspecified) returned ClpP mod 32µM*, GLP-1R inv ag 0%, D3 ag -6, DRD3 antagonist 39, GLP1R ag 0% and GLP1R cytotox -12%.
For COc1cc(OC)c(OC)cc1CNCCc1ccc(F)cc1 the results were GLP-1R inv ag -18%, D3 ag -18, DRD3 antagonist 0, GLP1R ag 10% and GLP1R cytotox -4%.
For C[C@]12CCC(=O)C=C1CC[C@H]1C2CC[C@@]2(C)[C@@H]1CC[C@]2(C)O (stereo partly specified) the results were GLP1R ag 10%.
CCN(CC)CCCNc1nc2cc(OC)c(OC)cc2c2nc(-c3ccccc3)nn12 was read as ClpP mod 32µM*, GLP-1R inv ag inconclusive, D3 ag -2, DRD3 antagonist inconclusive, GLP1R ag -17% and GLP1R cytotox inconclusive.
Fc1ccc(C(OCCN2CCN(CCCc3ccccc3)CC2)c2ccc(F)cc2)cc1 was read as D3 ag -17 and GLP1R ag -1%.
Screening CC(C)Oc1cccnc1N(C)C1CCN(Cc2ccccc2)CC1 returned ClpP mod -25%, GLP-1R inv ag inconclusive, D3 ag 0, DRD3 antagonist -95*, GLP1R ag -3% and GLP1R cytotox 4%.
